Source: PubChem (National Center for Advancing Translational Sciences (NCATS))
PTAP TSG101 blk – qHTS Assay for Iinhibitors of HIV-1 Budding by Blocking the Interaction of PTAP/TSG101; 340,000 tested, under 10 active; Fluorescence polarization, FITC-PTAP peptide / Tsg101 binding; Tumor susceptibility gene 101 protein (Homo sapiens), Q99816; Potency, µM (series often up to 115 µM), inactives show top-dose activity change, negative = inhibition, most hits filed as inhibitors; active means well fitted inhibition curve with a large enough effect in the main read-out, with a control signal flat, not every such curve was filed as active; inconclusive means small, poorly fitted or top-dose-only effect, or effect the other way, or a change in a side signal; inactive means no such curve, though single readings can be large or run the other way; further: potency means the concentration at half of the fitted maximal effect; % of control where 0% means no effect
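Tsg101 binding domain (10 uM final) was mixed with compound and a FITC-labeled PTAP peptide (50 nM final) in HEPES pH 7.5 buffer with NaCl, Tween 20, EDTA and TCEP; fluorescence polarization was read after 20 min at r.t.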
Vif-A3G inh – qHTS for Inhibitors of Vif-A3G Interactions: qHTS | DNA dC->dU-editing enzyme APOBEC-3G (Homo sapiens), Q9HC16 | HeLa A3G-eYFP + Vif (tagged APOBEC3G with the HIV-1 protein that degrades it), YFP fluorescence, overnight | Potency, µM (series often up to 46.1 µM), for inactives: at the top dose activity, negative = active, usual class: inhibitors | actives 0.076% (n = 410,000) | AID 602310, 2012; further: potency means the concentration at half of the fitted maximal effect; on the % scale 0 is the no-effect control and ±100 the full control effect; nearly all actives have a fitted effect of over 60% in size
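Read-out is eYFP fluorescence (Ex 488/Em 500-530) from Vif-expressing HeLa A3G-eYFP cells; more signal means A3G escaped Vif-mediated degradation. Cells plated overnight, compound pinned in, incubated overnight at 37 deg C.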
Vif-A3F inh – qHTS for Inhibitors of Vif-A3F Interactions: qHTS; HeLa A3F-eYFP + Vif (tagged APOBEC3F with the HIV-1 protein that degrades it), YFP fluorescence increase; Potency, µM (top dose mostly 46.1 µM), for the others: top-dose activity, negative = active; actives 0.2% (n = 390,000); AID 602313, 2012; further: potency means the concentration at half of the fitted maximal effect; % of control where 0% means no effect; nearly all actives have a fitted effect of over 65% in size
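HeLa cells stably expressing Vif plus C-terminally eYFP-tagged A3F were seeded, incubated overnight at 37 deg C, dosed with compound, incubated overnight again at 37 deg C. Yellow fluorescence (Ex 488/Em 500-530) reported blocked Vif-mediated A3F-eYFP degradation.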
pAkt inh – HTS Assay for Inhibitors of Akt Phophorylation: Primary Screen; actives 0.32% (n = 360,000); Neuro2A IGF-stimulated pAkt S473 HTRF, 20 min; stronger effect = lower value; activity change, % for hits at 50 µM; in the data active means activity change below about -80%; inconclusive means mostly about -51% to -80%; further: on the % scale 0 is the no-effect control and ±100 the full control effect
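Neuro2A cells in DMEM with 0.5% FBS, overnight at 37 deg C, given compound at single 50 µM final, then IGF (6 nM final) for 20 min at 37 deg C. Lysed; phospho-Akt Ser473 by HTRF after 24 h, 665/615 ratio.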
12-LOX inh – Primary qHTS assay for inhibitors of human arachidonate 12S-lipoxygenase (ALOX12): Round 2; Polyunsaturated fatty acid lipoxygenase ALOX12 (Homo sapiens), P18054; purified 12hLO, xylenol orange hydroperoxide absorbance; Potency, µM (highest dose often 108 µM), for the others: at the top dose activity change, negative = inhibition, usual class: inhibitors; actives 1.1% (n = 580,000); AID 1671190, 2021; further: potency means the concentration at half of the fitted maximal effect; on the % scale 0 is the no-effect control and ±100 the full control effect
Target sequence (P18054 whole entry, looked up): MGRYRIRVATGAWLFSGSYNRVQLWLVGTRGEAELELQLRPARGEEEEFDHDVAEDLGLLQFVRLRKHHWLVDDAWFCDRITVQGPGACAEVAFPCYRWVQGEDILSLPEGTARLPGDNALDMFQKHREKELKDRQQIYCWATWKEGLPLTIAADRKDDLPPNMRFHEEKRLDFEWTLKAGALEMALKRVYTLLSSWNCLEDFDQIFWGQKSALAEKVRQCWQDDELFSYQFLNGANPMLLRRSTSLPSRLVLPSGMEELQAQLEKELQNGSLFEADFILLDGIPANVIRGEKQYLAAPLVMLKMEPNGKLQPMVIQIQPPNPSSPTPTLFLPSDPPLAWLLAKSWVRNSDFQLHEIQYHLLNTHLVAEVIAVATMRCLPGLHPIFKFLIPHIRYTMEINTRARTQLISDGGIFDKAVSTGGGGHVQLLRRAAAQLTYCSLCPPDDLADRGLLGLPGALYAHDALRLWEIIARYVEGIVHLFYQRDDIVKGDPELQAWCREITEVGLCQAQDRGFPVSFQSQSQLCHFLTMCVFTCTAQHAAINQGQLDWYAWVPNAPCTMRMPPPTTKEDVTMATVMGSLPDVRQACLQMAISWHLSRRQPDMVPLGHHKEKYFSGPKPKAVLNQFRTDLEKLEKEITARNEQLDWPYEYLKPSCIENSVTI
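Purified human 12hLO at 150 nM in 25 mM Hepes, 0.01% Triton X-100, pH 7.0, preincubated 15 min at room temperature with compound. Reaction started with 40 uM arachidonic acid, 30 min at room temperature. Hydroperoxide measured by Fe-xylenol orange, 573/405 nm absorbance ratio.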
ASM inhibitor – Inhibitors of Secretory Acid Sphingomyelinase (S-ASM): qHTS. Sphingomyelin phosphodiesterase (Homo sapiens), P17405. placental ASM, HMU-PC fluorogenic substrate, 60 min. Potency, µM (top dose mostly 57.5 µM), for the others: at the highest dose activity change, negative = inhibition, usual class: inhibitors. actives 0.006% (n = 340,000). AID 504937, 2011; further: potency means the concentration at half of the fitted maximal effect
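HMU-PC0 cleavage (9 uM final) by human placental ASM, 60 min at 37 °C following 10 min compound exposure at RT; stopped at pH 10, fluorescence Ex 386/Em 447 nm.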
* = called active by the depositor. Rows were chosen to be rich in hits. Some 1.4% of all compounds tested hit in one or more screens of this group. Unless noted, the call rests on the fitted dose curve; in most records, active means well fitted curve in the direction sought with a large enough effect; inconclusive means small, poorly fitted or top-dose-only effect, or another doubt; inactive means no such curve, though single readings can be large; an effect the other way counts as inactive or inconclusive.

For C/C(=N\NC(=O)c1ccc(F)cc1)c1cccc(NC(=O)c2cccc(F)c2)c1 the results were PTAP TSG101 blk 1%, Vif-A3G inh 4%, Vif-A3F inh 4%, pAkt inh inactive, 12-LOX inh 45% and ASM inhibitor 13%.
Nc1ccc(N2CCOCC2)c2nonc12 was read as PTAP TSG101 blk -5%, Vif-A3G inh 1%, Vif-A3F inh -6%, pAkt inh inactive, 12-LOX inh 40µM* and ASM inhibitor -1%.
CC(C)(C)c1ccc(CCC(=O)NC(C(N)=O)c2ccccc2)cc1 (stereo not drawn) was read as 12-LOX inh -15%.
O=C(C[C@H]1C[C@H](C(=O)N2CCOCC2)[C@@]2(CCC3CCCC3)c3[nH]c4cc(-c5ccco5)ccc4c3CCN2C1=O)NCc1cccc(C(F)(F)F)c1 was read as PTAP TSG101 blk -2%, Vif-A3G inh -8%, Vif-A3F inh -2%, pAkt inh inactive, 12-LOX inh -58% and ASM inhibitor 10%.
Screening O=C(NCc1ccccn1)c1ccccc1NS(=O)(=O)c1ccc2[nH]c(=O)[nH]c2c1 returned 12-LOX inh 6%.
CCC(=O)Nc1cc(SCCO)cc([N+](=O)[O-])c1 was read as Vif-A3G inh 0%, Vif-A3F inh -10%, pAkt inh -88%*, 12-LOX inh 18% and ASM inhibitor -3%.
`COc1ccc(S(=O)(=O)N2CCN(CC(=O)Nc3c(C)n[nH]c3C)CC2)cc1OC` gave PTAP TSG101 blk 0%, Vif-A3G inh -4%, Vif-A3F inh 9%, pAkt inh inactive, 12-LOX inh 0.56µM* and ASM inhibitor -1%.
Screening O=C(CCC1CCCCC1)NCC1CC2c3ccccc3C1c1ccccc12 (stereo not drawn) returned 12-LOX inh 13%.
Cc1cccc(OCc2n[nH]c(=S)o2)c1C was read as PTAP TSG101 blk -4%, Vif-A3G inh -3%, Vif-A3F inh 3%, pAkt inh inactive, 12-LOX inh -10% and ASM inhibitor 8%.
For Fc1ccccc1CSCCNC(=S)Nc1ccccc1 the results were 12-LOX inh 35µM*.
COc1cccc(Nc2cc(CN3CCC(C)(NC(C)=O)CC3)cc(OC)c2)c1 was read as 12-LOX inh 40µM*.
`Cc1cccc(S(=O)C(c2ccccc2)c2ccccc2)c1` (stereo not drawn) gave PTAP TSG101 blk 0%, Vif-A3G inh -2%, Vif-A3F inh 4%, pAkt inh inactive, 12-LOX inh inconclusive and ASM inhibitor -1%.
`O=S(=O)(c1ccc(Br)s1)N1CCOc2ccc(COCc3ccccc3)cc2C1` gave 12-LOX inh 0%.
Screening O=C(Cn1cccc1-c1nc(-c2ccc(F)cc2)no1)Nc1ccc(F)cc1 returned 12-LOX inh -18%.
For CNC(=O)c1ccc(NC(=O)c2nsc3ccccc23)cc1 the results were 12-LOX inh -18%.
For CCC(C)c1ccc(C(C)NC(=S)NCc2ccc(F)cc2)cc1 (stereo not drawn) the results were PTAP TSG101 blk -7%, Vif-A3G inh 5%, Vif-A3F inh -11%, pAkt inh inactive, 12-LOX inh 40µM* and ASM inhibitor -1%.
Cc1[nH]n(-c2ccccc2)c(=O)c1C(c1cccc([N+](=O)[O-])c1O)c1c(C)[nH]n(-c2ccccc2)c1=O was read as PTAP TSG101 blk -4%, Vif-A3G inh 1%, Vif-A3F inh -5%, pAkt inh inactive, 12-LOX inh 25µM* and ASM inhibitor -14%.
